Article PMC10812921, “Transcriptional Coactivator BOB1 (OBF1, OCA-B) Modulates the Specificity of DNA Recognition by the POU-Domain Factors OCT1 and OCT2 in a Monomeric Configuration”

Tests used:
[1] = biological target: POU1 (OCT1 POU domain) (human, UniProt P14859 260-458); test: EMSA-SELEX-seq; no BOB1; 20 mM Tris-HCl pH 7.6, 140 mM NaCl, 10% glycerol, 0.5 mM EDTA, 0.05% Triton X-100, 0.1 mg/mL BSA, 0.1 mg/mL poly(dI-dC), 5 mM DTT, room temperature, 20 min; high values mean tight binding; settings: protein: recombinant; dsDNA, one strand shown
Procedure, shortened: (§1)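 Binding preference is reported as the percentage of sequenced 8-mers that match a motif pattern. Tagged POU-domain proteins were made in E. coli BL21, purified under denaturing conditions and renatured. A 30 ng portion was combined with 300 ng of a PCR-amplified double-stranded random 35-nt library, with or without 28 ng coactivator protein, in 20 μL Tris–HCl pH 7.6 binding buffer for 20 min at RT. Complex bands were excised from native 6% PAGE, eluted and PCR-amplified over four rounds before Illumina sequencing.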

[2] = biological target: T1, POU2 (OCT2 POU domain) (human, UniProt P09086 175-386); test: as above; settings: protein: recombinant; dsDNA, one strand shown
T1 sequence: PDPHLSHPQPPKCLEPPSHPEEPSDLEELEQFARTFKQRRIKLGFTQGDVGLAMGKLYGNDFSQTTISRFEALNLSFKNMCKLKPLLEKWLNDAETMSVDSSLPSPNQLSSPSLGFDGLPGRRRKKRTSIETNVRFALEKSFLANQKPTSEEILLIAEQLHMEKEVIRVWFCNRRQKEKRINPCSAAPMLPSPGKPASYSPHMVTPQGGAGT
Procedure, shortened: as §1

[3] = biological target: POU1 (OCT1 POU domain);BOB1 (OBF1, OCA-B) (human;human, UniProt P14859;Q16633 260-458;1-256, |); test: EMSA-SELEX-seq; with BOB1 (ternary complex band); 20 mM Tris-HCl pH 7.6, 140 mM NaCl, 10% glycerol, 0.5 mM EDTA, 0.05% Triton X-100, 0.1 mg/mL BSA, 0.1 mg/mL poly(dI-dC), 5 mM DTT, room temperature, 20 min; high values mean tight binding; settings: protein: recombinant;recombinant; copies: 1;1; dsDNA, one strand shown
Procedure, shortened: as §1

[4] = biological target: T2, POU2 (OCT2 POU domain);BOB1 (OBF1, OCA-B) (human;human, UniProt P09086;Q16633 175-386;1-256, |); test: as above; settings: protein: recombinant;recombinant; copies: 1;1; dsDNA, one strand shown
T2 sequence 1: T1 sequence
T2 sequence 2: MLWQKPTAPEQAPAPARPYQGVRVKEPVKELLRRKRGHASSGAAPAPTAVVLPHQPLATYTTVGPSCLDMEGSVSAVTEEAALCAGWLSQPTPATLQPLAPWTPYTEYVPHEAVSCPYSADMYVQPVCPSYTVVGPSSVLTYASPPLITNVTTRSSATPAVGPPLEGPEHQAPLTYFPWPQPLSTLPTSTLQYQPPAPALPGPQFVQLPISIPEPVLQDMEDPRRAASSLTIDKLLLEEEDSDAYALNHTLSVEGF
Procedure, shortened: as §1

POU1 (OCT1 POU domain), sequence (P14859 260-458): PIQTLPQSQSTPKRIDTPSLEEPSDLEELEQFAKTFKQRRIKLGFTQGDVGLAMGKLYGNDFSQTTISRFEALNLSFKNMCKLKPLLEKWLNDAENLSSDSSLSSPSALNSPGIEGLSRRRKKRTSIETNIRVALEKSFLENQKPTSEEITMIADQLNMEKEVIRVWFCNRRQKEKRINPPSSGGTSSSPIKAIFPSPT

Sequence	binding signal [1]	binding signal [2]	binding signal [3]	binding signal [4]
ACGAGAAC	0.0179 % of ANNNNAAN 8-mers	0.0178 % of ANNNNAAN 8-mers	0.0156 % of ANNNNAAN 8-mers	0.0165 % of ANNNNAAN 8-mers
ACAGCAAT	0.0286 % of ANNNNAAN 8-mers	0.0288 % of ANNNNAAN 8-mers	0.0281 % of ANNNNAAN 8-mers	0.0215 % of ANNNNAAN 8-mers
ACTGGAAC	0.0168 % of ANNNNAAN 8-mers	0.0207 % of ANNNNAAN 8-mers	0.0183 % of ANNNNAAN 8-mers	0.0206 % of ANNNNAAN 8-mers
AGTACAAG	0.029 % of ANNNNAAN 8-mers	0.0253 % of ANNNNAAN 8-mers	0.0359 % of ANNNNAAN 8-mers	0.0297 % of ANNNNAAN 8-mers
AACATAAT	0.134 % of ANNNNAAN 8-mers	0.174 % of ANNNNAAN 8-mers	0.0515 % of ANNNNAAN 8-mers	0.071 % of ANNNNAAN 8-mers
AACTGAAA	0.0358 % of ANNNNAAN 8-mers	0.0386 % of ANNNNAAN 8-mers	0.0382 % of ANNNNAAN 8-mers	0.038 % of ANNNNAAN 8-mers
ATCATAAC	0.0324 % of ANNNNAAN 8-mers	0.0374 % of ANNNNAAN 8-mers	0.023 % of ANNNNAAN 8-mers	0.0322 % of ANNNNAAN 8-mers
ATGGTAAG	0.0984 % of ANNNNAAN 8-mers	0.127 % of ANNNNAAN 8-mers	0.071 % of ANNNNAAN 8-mers	0.09 % of ANNNNAAN 8-mers
AGAGAAAG	0.0442 % of ANNNNAAN 8-mers	0.0501 % of ANNNNAAN 8-mers	0.0375 % of ANNNNAAN 8-mers	0.038 % of ANNNNAAN 8-mers
ATGTTAAA	0.212 % of ANNNNAAN 8-mers	0.216 % of ANNNNAAN 8-mers	0.0956 % of ANNNNAAN 8-mers	0.0892 % of ANNNNAAN 8-mers
AAAACAAC	0.0362 % of ANNNNAAN 8-mers	0.0345 % of ANNNNAAN 8-mers	0.0609 % of ANNNNAAN 8-mers	0.0462 % of ANNNNAAN 8-mers
AGTCAAAA	0.164 % of ANNNNAAN 8-mers	0.117 % of ANNNNAAN 8-mers	0.265 % of ANNNNAAN 8-mers	0.115 % of ANNNNAAN 8-mers
ATATAAAC	0.0637 % of ANNNNAAN 8-mers	0.0719 % of ANNNNAAN 8-mers	0.055 % of ANNNNAAN 8-mers	0.0652 % of ANNNNAAN 8-mers
AGATAAAA	0.0542 % of ANNNNAAN 8-mers	0.057 % of ANNNNAAN 8-mers	0.0597 % of ANNNNAAN 8-mers	0.0462 % of ANNNNAAN 8-mers
ACCACAAT	0.0179 % of ANNNNAAN 8-mers	0.0178 % of ANNNNAAN 8-mers	0.0199 % of ANNNNAAN 8-mers	0.0215 % of ANNNNAAN 8-mers
ACATTAAG	0.095 % of ANNNNAAN 8-mers	0.0875 % of ANNNNAAN 8-mers	0.0539 % of ANNNNAAN 8-mers	0.0487 % of ANNNNAAN 8-mers
AGCTTAAA	0.037 % of ANNNNAAN 8-mers	0.0437 % of ANNNNAAN 8-mers	0.0258 % of ANNNNAAN 8-mers	0.0421 % of ANNNNAAN 8-mers
ACCAGAAT	0.032 % of ANNNNAAN 8-mers	0.0437 % of ANNNNAAN 8-mers	0.0293 % of ANNNNAAN 8-mers	0.0363 % of ANNNNAAN 8-mers
AGGAAAAC	0.0591 % of ANNNNAAN 8-mers	0.0552 % of ANNNNAAN 8-mers	0.0839 % of ANNNNAAN 8-mers	0.0636 % of ANNNNAAN 8-mers
ACACCAAT	0.0187 % of ANNNNAAN 8-mers	0.0173 % of ANNNNAAN 8-mers	0.0168 % of ANNNNAAN 8-mers	0.019 % of ANNNNAAN 8-mers
AGTTGAAG	0.0355 % of ANNNNAAN 8-mers	0.0316 % of ANNNNAAN 8-mers	0.0398 % of ANNNNAAN 8-mers	0.0338 % of ANNNNAAN 8-mers
AACGCAAG	0.016 % of ANNNNAAN 8-mers	0.0219 % of ANNNNAAN 8-mers	0.0222 % of ANNNNAAN 8-mers	0.0281 % of ANNNNAAN 8-mers
AAGGAAAG	0.0576 % of ANNNNAAN 8-mers	0.0524 % of ANNNNAAN 8-mers	0.0792 % of ANNNNAAN 8-mers	0.0644 % of ANNNNAAN 8-mers
AATTGAAG	0.069 % of ANNNNAAN 8-mers	0.0725 % of ANNNNAAN 8-mers	0.0624 % of ANNNNAAN 8-mers	0.052 % of ANNNNAAN 8-mers

Sequence	binding signal [1]	binding signal [2]	binding signal [3]	binding signal [4]
AGCTAAAT	0.0652 % of ANNNNAAN 8-mers	0.0633 % of ANNNNAAN 8-mers	0.0738 % of ANNNNAAN 8-mers	0.0479 % of ANNNNAAN 8-mers
AAATCAAT	0.139 % of ANNNNAAN 8-mers	0.143 % of ANNNNAAN 8-mers	0.162 % of ANNNNAAN 8-mers	0.148 % of ANNNNAAN 8-mers
AAATCAAC	0.0759 % of ANNNNAAN 8-mers	0.0921 % of ANNNNAAN 8-mers	0.096 % of ANNNNAAN 8-mers	0.0916 % of ANNNNAAN 8-mers
ATGAAAAC	0.0717 % of ANNNNAAN 8-mers	0.0604 % of ANNNNAAN 8-mers	0.0956 % of ANNNNAAN 8-mers	0.0586 % of ANNNNAAN 8-mers
ACTTAAAC	0.0336 % of ANNNNAAN 8-mers	0.046 % of ANNNNAAN 8-mers	0.0277 % of ANNNNAAN 8-mers	0.0355 % of ANNNNAAN 8-mers
AAGTTAAG	0.0568 % of ANNNNAAN 8-mers	0.0742 % of ANNNNAAN 8-mers	0.0539 % of ANNNNAAN 8-mers	0.0636 % of ANNNNAAN 8-mers
ACAATAAG	0.0339 % of ANNNNAAN 8-mers	0.042 % of ANNNNAAN 8-mers	0.0375 % of ANNNNAAN 8-mers	0.0396 % of ANNNNAAN 8-mers
AATACAAG	0.0637 % of ANNNNAAN 8-mers	0.0662 % of ANNNNAAN 8-mers	0.0675 % of ANNNNAAN 8-mers	0.0479 % of ANNNNAAN 8-mers
ATTTTAAC	0.0812 % of ANNNNAAN 8-mers	0.0921 % of ANNNNAAN 8-mers	0.0652 % of ANNNNAAN 8-mers	0.0652 % of ANNNNAAN 8-mers
ATACGAAA	0.0698 % of ANNNNAAN 8-mers	0.0777 % of ANNNNAAN 8-mers	0.0698 % of ANNNNAAN 8-mers	0.0693 % of ANNNNAAN 8-mers
ACTAGAAA	0.032 % of ANNNNAAN 8-mers	0.0322 % of ANNNNAAN 8-mers	0.0261 % of ANNNNAAN 8-mers	0.0305 % of ANNNNAAN 8-mers
AGTCGAAG	0.0305 % of ANNNNAAN 8-mers	0.0357 % of ANNNNAAN 8-mers	0.023 % of ANNNNAAN 8-mers	0.0347 % of ANNNNAAN 8-mers
AAAACAAG	0.0641 % of ANNNNAAN 8-mers	0.0432 % of ANNNNAAN 8-mers	0.087 % of ANNNNAAN 8-mers	0.0751 % of ANNNNAAN 8-mers
ACACGAAC	0.0114 % of ANNNNAAN 8-mers	0.0167 % of ANNNNAAN 8-mers	0.0121 % of ANNNNAAN 8-mers	0.0124 % of ANNNNAAN 8-mers
ACTAAAAC	0.0233 % of ANNNNAAN 8-mers	0.0311 % of ANNNNAAN 8-mers	0.023 % of ANNNNAAN 8-mers	0.0297 % of ANNNNAAN 8-mers
AGTGGAAA	0.0542 % of ANNNNAAN 8-mers	0.0512 % of ANNNNAAN 8-mers	0.0718 % of ANNNNAAN 8-mers	0.052 % of ANNNNAAN 8-mers
ATCGAAAT	0.0694 % of ANNNNAAN 8-mers	0.0633 % of ANNNNAAN 8-mers	0.0777 % of ANNNNAAN 8-mers	0.0512 % of ANNNNAAN 8-mers
ATGCAAAG	1.06 % of ANNNNAAN 8-mers	0.831 % of ANNNNAAN 8-mers	2.22 % of ANNNNAAN 8-mers	2.27 % of ANNNNAAN 8-mers
ATGCCAAA	0.0458 % of ANNNNAAN 8-mers	0.0501 % of ANNNNAAN 8-mers	0.0464 % of ANNNNAAN 8-mers	0.0438 % of ANNNNAAN 8-mers
ATGTGAAA	0.0671 % of ANNNNAAN 8-mers	0.0748 % of ANNNNAAN 8-mers	0.0687 % of ANNNNAAN 8-mers	0.0718 % of ANNNNAAN 8-mers
ACATGAAT	0.151 % of ANNNNAAN 8-mers	0.179 % of ANNNNAAN 8-mers	0.0773 % of ANNNNAAN 8-mers	0.0925 % of ANNNNAAN 8-mers
AAGGGAAT	0.115 % of ANNNNAAN 8-mers	0.121 % of ANNNNAAN 8-mers	0.0765 % of ANNNNAAN 8-mers	0.0908 % of ANNNNAAN 8-mers
ACCTTAAA	0.021 % of ANNNNAAN 8-mers	0.023 % of ANNNNAAN 8-mers	0.0375 % of ANNNNAAN 8-mers	0.0173 % of ANNNNAAN 8-mers
AGTATAAG	0.0397 % of ANNNNAAN 8-mers	0.0587 % of ANNNNAAN 8-mers	0.041 % of ANNNNAAN 8-mers	0.0454 % of ANNNNAAN 8-mers
